Experimental data reported in PubChem BioAssay AID687016 (The Scripps Research Institute Molecular Screening Center, 2013).
The whole screen tested about 370,000 compounds, of which about 2,800 (0.76%) were called active. Only a selection was taken, and actives are over-represented in it overall. A number with no mark means an inactive call. Rule as the data show it: active = inhibition above about 21%; inactive = the rest.

biological target: E3 ubiquitin-protein ligase UHRF1 (Homo sapiens) (UniProt Q96T88); experiment: UHRF1 methylated DNA binding inhibitors, primary screen, counter-screen for MBD2 inhibitor project, biochemical, TR-FRET, human UHRF1, single concentration (AID 687016); conditions: UHRF1 binding to methylated oligo, at 4.4 µM, active compounds read high;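 also: UHRF1 SRA domain binding a hemimethylated CpG hairpin DNA probe; 0% = median of test compound wells and 100% = reference inhibitor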
Sequence (Q96T88 whole entry, looked up, the tested form may be a part): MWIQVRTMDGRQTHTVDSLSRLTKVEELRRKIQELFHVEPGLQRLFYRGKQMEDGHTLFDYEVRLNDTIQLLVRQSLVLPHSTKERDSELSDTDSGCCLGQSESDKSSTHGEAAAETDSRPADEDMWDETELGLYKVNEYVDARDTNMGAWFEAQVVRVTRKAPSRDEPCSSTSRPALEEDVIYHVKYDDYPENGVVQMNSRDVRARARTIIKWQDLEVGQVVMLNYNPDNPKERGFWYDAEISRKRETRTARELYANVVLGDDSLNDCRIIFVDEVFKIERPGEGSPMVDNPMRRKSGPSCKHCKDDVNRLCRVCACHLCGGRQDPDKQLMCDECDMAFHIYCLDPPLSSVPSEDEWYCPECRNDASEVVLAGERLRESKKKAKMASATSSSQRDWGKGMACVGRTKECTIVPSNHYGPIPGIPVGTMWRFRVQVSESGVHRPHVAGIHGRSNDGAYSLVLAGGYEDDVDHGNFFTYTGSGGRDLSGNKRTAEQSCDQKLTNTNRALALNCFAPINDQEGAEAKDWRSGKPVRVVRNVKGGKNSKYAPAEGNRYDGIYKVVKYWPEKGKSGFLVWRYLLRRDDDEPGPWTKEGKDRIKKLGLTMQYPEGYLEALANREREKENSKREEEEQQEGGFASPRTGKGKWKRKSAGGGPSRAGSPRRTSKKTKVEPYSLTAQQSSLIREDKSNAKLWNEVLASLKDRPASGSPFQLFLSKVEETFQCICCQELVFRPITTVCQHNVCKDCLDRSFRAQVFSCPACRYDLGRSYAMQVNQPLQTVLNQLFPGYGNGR

Row | SMILES | inhibition
1 | CCOC(=O)[C@]12Cc3ccccc3[C@H]1N(C1CCCCC1)C(=O)c1cc(OC)ccc12 | -1.33%
2 | COc1ccc(N2C(=O)/C(=C/c3ccco3)C(=O)NC2=S)cc1 | 68.7% (active)
3 | Cc1ccnc(-n2c(C)cc(/C=C3\C(=O)NC(=S)N(C)C3=O)c2C)c1 | 1.95%
4 | O=C1NC(=O)N(Cc2ccco2)C(=O)/C1=C\c1ccc(-c2ccc(F)cc2)o1 | 81.8% (active)
5 | O=c1c2ccccc2nc(-c2ccc(Cl)cc2Cl)n1-c1ccncc1 | -0.96%
6 | Cc1cc(/C=C2/C(=O)NC(=O)N(Cc3ccco3)C2=O)c(C)n1-c1ccc(C(=O)O)cc1 | 78.5% (active)
7 | CO[C@H]([C@H](C)/C=C/N(C)C=O)[C@@H](C)C(=O)CC[C@H](C)[C@H](O)[C@H](C)[C@H]1OC(=O)/C=C/C(C)=C/[C@H](O)[C@H](OC)C[C@@H]2C=CC[C@@H](C[C@H](OC)[C@@]3(CO3)[C@@H](OC)C[C@@H](OC)[C@@H]1C)O2 | -2.95%
8 | CCOC(=O)C(O)(c1ccc(N=Cc2ccccc2O)c(C)c1)C(F)(F)F (stereo not given) | -1.83%
9 | CC(=O)Nc1ccccc1C(=O)OCC(=O)c1cccc2ccccc12 | 0.36%
10 | O=C1C2CCN(CC2)C1(CO)CO | 0.15%
11 | Cc1ccccc1CCC[C@@H](CC1CCCCC1)CN(C)C(=O)Oc1ccccc1 | -0.75%
12 | CC(=CCOc1ccc2ccc(=O)oc2c1)C1=CC(=O)C(C)(C)O1 | 0.79%
13 | COP(=O)(Sc1ccccc1)C(Cc1ccccc1)NC(=O)OCc1ccccc1 (stereo not given) | -3.61%
14 | S=C(NCCc1ccccc1)N1Cc2cc(N3CCOCC3)ccc2-n2nncc2C1 | -3.2%
15 | NC(=O)Cn1cc(C(=O)c2ccccc2F)c2ccccc21 | -1.97%
16 | CN(C)CCCN=Cc1c(O)n(Cc2ccco2)c(=O)[nH]c1=O | 0.23%
17 | Cc1cc(C=C2C(=O)NC(=O)NC2=O)c(C)n1-c1ccncc1 | -7.92%
18 | CC(C)CN1CCN(Cc2ccccc2C(F)(F)F)CC1CCO (stereo not given) | -2.88%
19 | Cn1cc(C(=O)OCC(=O)N2CCCC2)c2ccccc21 | 73.7% (active)
20 | CC(C)c1ccc(OCC(=O)N2CCCN(C)CC2)cc1 | -1.28%
